# Measured values as given in PubChem BioAssay (NCATS).
# Assay: High-throughput drug toxicity screening in the BPDCN cell line Cal-1 (AID 1224825)
# Settings: Cal-1 BPDCN cell viability, qHTS; at 45.8 µM (top of the series) unless noted
# Excerpt: Blastic plasmacytoid dendritic cell neoplasm (BPDCN) is a rare, aggressive and largely incurable hematologic malignancy originating from plasmacytoid dendritic cells (pDCs). Although an initial response to chemotherapy is common, BPDCN prognosis is extremely poor and most patients relapse with drug-resistant disease leading to a median overall survival of ~1 year after diagnosis. To explore novel potential therapeutic strategies in BPDCN, we performed a high-throughput drug toxicity screening in BPDCN cell liens, using of a library of 1,912 small molecules, enriched for compounds that are either approved or in early stages of development for cancer therapy.
# A total of 500 exponentially growing Cal-1 cells were seeded per well in 5 uL of media (RPMI + Glutamine, without phenol red plus10% FBS and 1X Pen/Strep) into 1536-well solid white high base tissue culture treated Greiner One Bio Plates (789173-F), using a multidrop combi dispenser and a small sterile cassette. Compounds and controls totaling 23nL per well (negative control DMSO and positive control 9.2 uM Bortezomib-final) were immediately added to the plates using a 1536 head pin tool from Kalypsys. The plates were then covered with stainless steel gasket lids from Kalypsys and incubated for 48 hours at 37C under 95% relative humidity with 5% CO2. After 48 hours, the plates were removed and allowed to reach room temperature before 3 uL of Cell Titer Glo reagent (Promega) were added using an Aurora Flying Reagent Dispenser Bioraptor. The plates were then spun at 1000 rpms to remove bubbles and incubated for 15 minutes at room temperature before reading on a ViewLux using a luminescent filter with a 10 second exposure. The relative luciferase units were used to calculated percent activity using DMSO as 100% and Bortezomib as 0%.
row,Structure (SMILES),viability (% of control)
1,Cn1c(=O)n(-c2ccc(C(C)(C)C#N)cc2)c2c3cc(-c4cnc5ccccc5c4)ccc3ncc21,11.9%
2,CC(C)c1cnn2c(NCc3ccccc3)cc(N[C@@H](CO)[C@H](O)CO)nc12,0.824%
3,O=C(O)Cn1nnc(-c2cc(N3CCC(Oc4cc(F)ccc4Br)CC3)no2)n1,114%
4,COc1ccc(C=Cc2cc(OC)c(OC)c(OC)c2)cc1O,8.52%
5,Cc1coc2c1C(=O)C(=O)c1c-2ccc2c1CCCC2(C)C,83.1%
6,CCOc1ccccc1OCCNC(C)Cc1ccc(OC)c(S(N)(=O)=O)c1 (stereo not given),97.4%
7,C=CC(=O)Nc1cc2c(Nc3ccc(F)c(Cl)c3)ncnc2cc1C#CC(C)(C)N1CCN(C)CC1,1.87%
8,CC(C)c1ccccc1Cc1cc(C(=O)Nc2ccc(S(=O)(=O)c3ccccc3C(C)(C)C)cc2)c(O)c(O)c1O,14.8%
9,Nc1ncnc2c1c(-c1cnc3[nH]ccc3c1)nn2C1CCCC1,3.58%
10,O=C(CCCCCCC(=O)Nc1ccc([C@H]2O[C@@H](CSc3nc(-c4ccccc4)c(-c4ccccc4)o3)C[C@@H](c3ccc(CO)cc3)O2)cc1)NO,4.48%
11,OCCCNc1cc(-c2ccnc(Nc3cccc(Cl)c3)n2)ccn1,2.53%
12,O=C(Nc1ncc(-c2cc(C(F)F)nn2-c2c(Cl)cccc2Cl)s1)C1CC1,9.09%
13,CC(C)c1cc(C(=O)N2Cc3ccc(CN4CCN(C)CC4)cc3C2)c(O)cc1O,15%
14,COc1c(OCCCN2CCOCC2)ccc2c3n(c(=NC(=O)c4cnc(N)nc4)nc12)CCN3,69.2% [at 23.2 µM]
15,Nc1nc(Nc2ccc(S(N)(=O)=O)cc2)nn1C(=O)c1c(F)cccc1F,6.01%
16,CNC(=O)c1ccc(-c2cnc3ncc(Cc4ccc5ncccc5c4)n3n2)cc1F,92.3%
17,CN(C1CCc2c(c3ccccc3n2CC(=O)O)C1)S(=O)(=O)c1ccc(F)cc1 (stereo not given),39.5%
18,COc1cccc2nc(-c3cccs3)nc(NN3C(=O)C=C(C)C3=O)c12,3.16%
19,COc1cc2c(Oc3ccc(NC(=O)C4(C(=O)Nc5ccc(F)cc5)CC4)cc3F)ccnc2cc1OCCCN1CCOCC1,4.49%
20,Cn1c2ccccc2c2c3c(c4c5ccccc5n(CCC#N)c4c21)CNC3=O,15.7%

row,Structure (SMILES),viability (% of control)
1,Nc1nccc(Oc2ccc(NC(=O)c3c[nH]cc(-c4ccc(F)cc4)c3=O)cc2F)c1Cl,5.21%
2,CC1(C)OC2=C(C(=O)c3ccccc3C2=O)[C@H](NCc2ccccc2)[C@H]1O,8.3%
3,CC(C)(O)c1cc2nc(-c3cnc(N)nc3)nc(N3CCOCC3)c2s1,24%
4,C=CC(=O)Nc1cccc(Oc2nc(Nc3ccc(N4CCN(C)CC4)cc3OC)ncc2Cl)c1,16.3%
5,CC(C)(O)CCc1ccc(OCc2cc(-c3cccc(OC(F)F)c3)c3ncccc3c2)cc1,75.3%
6,O=C(O)CCCc1c[nH]c2ccccc12,32.3%
7,CN(C)CC=CC(=O)Nc1cc2c(Nc3ccc(F)c(Cl)c3)ncnc2cc1O[C@H]1CCOC1,5.7%
8,Cc1cc(Nc2nc(N[C@@H](C)c3ccc(F)cc3)c(C#N)cc2F)n[nH]1,12.6%
9,COc1cc2ncn(-c3cc(OCc4ccccc4C(F)(F)F)c(C(N)=O)s3)c2cc1OC,4.46%
10,CC(=O)OCCN1C(=O)c2c(C)nc3ccc(S(=O)(=O)N4CCOCC4)cc3c2C1=O,47.9%
11,Cc1nc(N)ncc1-c1nc(N2CCOCC2)c2sc(C(C)(C)O)cc2n1,14%
12,Cc1cc(Nc2ncnc3ccc(-c4ccc(CNCCS(C)(=O)=O)o4)cc23)ccc1Oc1ccn2ncnc2c1,0.85%
13,O=c1c2ccccc2nc2n1CCc1c-2[nH]c2ccccc12,72.9%
14,CN(C)CCCN=c1c2ccccc2n(C)c2[nH]c(=O)n(C)c(=O)c12,4%
15,CN1CCN(c2ccc3nc(-c4c(N)c5c(F)cccc5[nH]c4=O)[nH]c3c2)CC1,3.34%
16,CN(C)c1nc(Cc2ccc(NC(=O)c3ccc4ccccc4c3)cc2)nc(Cl)c1CC(=O)O,113%
17,CCCn1c(=O)c2[nH]c(-c3cnn(Cc4cccc(C(F)(F)F)c4)c3)nc2n(CC)c1=O,107%
18,CC(C)[C@H](C(=O)Nc1ccc(C(=O)NO)cc1)c1ccccc1,6.36%
19,CCC[C@H](NC(=O)C(C#N)=Cc1cccc(Br)n1)c1ccccc1,4.33%
20,C=CC(=O)Nc1cc2c(Nc3ccc(F)c(Cl)c3)ncnc2cc1OCCCN1CCOCC1,11.2%
